Results taken from PubChem BioAssay (Tox21).
The source made the active and inactive calls. Calls come from the whole dose curve; as a rule, active = well fitted curve in the direction sought with a large enough effect in the repeat runs; inconclusive = weak or mixed curves; inactive = flat fitted curve, though single readings scatter.

Experiment: qHTS assay to test for compound auto fluorescence at 535 nm (green) in HepG2 cell free culture (AID 720686)
Details: Cell-free medium, green autofluorescence 485/535 nm; series mostly up to 91.3 µM
Excerpt: U.S. Tox21 Program National Center for Advancing Translational Sciences [NCATS] NIH Chemical Genomics Center [NCGC] U.S. Environmental Protection Agency [EPA] National Institutes of Environmental Health Sciences [NIEHS] National Toxicology Program [NTP] U.S. Food and Drug Administration [FDA] Tox21 Assay Overview: Compound auto fluorescence often interferes with screening of the compound library against various biological targets and signaling pathways. Some of these compounds may have fluorophoric properties. Such properties may interfere with the assay outputs resulting in false positives and/or negatives. To decrease such complications and ensure the compound activities are relevant in terms of biological response, the Tox21 10K compound library was screened for auto fluorescence. From the fluorophores used as reporter signals in our screening assays, the auto fluorescence equivalencies of compounds against three fluorophores have been evaluated: Triamterene, Fluorescein and Rose Bengal sodium for blue, green and red fluorescence, respectively. The fluorescence intensities were measured using Excitation/Emission wavelengths at 405/460nm, 485/535nm and 540/590nm for blue, green and red labels, respectively. This assay includes the green fluorescence data.
Tox21 Assay Protocol Summary: 5 uL of culture medium (MEM containing 10% FBS) per well was dispensed into black wall/clear bottom 1536-well plates using a Multidrop Combi Dispenser (ThermoFisher Scientific, Waltham, MA). After 23 nL compound or DMSO vehicle was transferred into assay plate by a pintool work station (Kalypsys, San Diego, CA), fluorescence intensities in the assay plates were measured by an Envision (PerkinElmer, Shelton, CT) plate reader using three labels for measuring blue, green and red fluorescence at […] 460, 535 and 590nm respectively.

| SMILES | outcome |
| --- | --- |
| CC(=O)c1nccs1 | inactive |
| NC(N)=S | inactive |
| NC1CCCCC1N (stereo not given) | inactive |
| O=[N+]([O-])c1ccccc1C(F)(F)F | inactive |
| CC(CN1c2ccccc2Sc2ccccc21)N(C)C (stereo not given) | inactive |
| COc1c(Cl)ccc(Cl)c1C(=O)O | inactive |
| Cc1cc(C)cc(O)c1 | inactive |
| Cc1ncc(CO)c(CO)c1O | inactive |
| CCc1cccc(O)c1 | inactive |
| CCCCCNCCCCC | inactive |
| Nc1nc(N)c2nc(-c3ccccc3)c(N)nc2n1 | inactive |
| CC[N+](CC)(CC(=O)Nc1c(C)cccc1C)Cc1ccccc1 | inactive |
| CC(C)c1ccc(C(C)C)cc1 | inactive |
| Brc1ccc(Oc2ccc(Br)cc2)cc1 | inactive |
| CCOC(=O)c1ccc(O)cc1 | inactive |
| OCC(O)CS (stereo not given) | inactive |
| C1CCCNCC1 | inactive |
| COc1ccc([C@@H]2CC(=O)c3c(O)cc(O[C@@H]4O[C@H](CO[C@@H]5O[C@@H](C)[C@H](O)[C@@H](O)[C@H]5O)[C@@H](O)[C@H](O)[C@H]4O)cc3O2)cc1OC | inactive |
| CC(C)=CCC/C(C)=C/C=O | inactive |
| CCCCCCCCCCCCCC(=O)O | inactive |

| SMILES | outcome |
| --- | --- |
| CCN(CC)CCNC(=O)c1ccc(N)cc1 | inactive |
| CC1(C)C(=O)N(Cl)C(=O)N1Cl | inactive |
| CC(=O)CC(=O)N(C)C | inactive |
| Cc1ccc(C(C)C)cc1 | inactive |
| N[C@@H](Cc1cc(I)c(Oc2ccc(O)c(I)c2)c(I)c1)C(=O)O | inactive |
| O=C1OC(=O)c2c(Cl)c(Cl)c(Cl)c(Cl)c21 | inactive |
| Cc1ccc(Cl)cc1 | inactive |
| CCCCCC(C)=O | inactive |
| CC/C(C)=N/O | inactive |
| C=C(C)CC(C)(C)C | inactive |
| Cc1cc(C)c(O)c(C)c1 | inactive |
| CC(C=O)Cc1ccc(C(C)(C)C)cc1 (stereo not given) | inactive |
| O=C(O)Cc1c[nH]c2ccccc12 | inactive |
| OCC(CO)(CO)CO | inactive |
| COc1ccc2cc3[n+](cc2c1OC)CCc1cc2c(cc1-3)OCO2 | inactive |
| CC(=O)OC/C=C(\C)CCC=C(C)C | inactive |
| COc1ccccc1[N+](=O)[O-] | inactive |
| CCCCCCC(=O)O | inactive |
| OB(O)O | inactive |
| Cc1ccc([N+](=O)[O-])cc1N | inactive |
